Results on 16 molecules are retold here after PubChem BioAssay AID743157 (Broad Institute, 2013).

Values without a mark were called inactive. Activity calls are given as the source filed them.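 How the source made its calls: active means cell killing, with a fitted active concentration at or below twice the top valid dose tested; inconclusive means flat fit with 30 to 70 percent signal loss, or poor fit; inactive means effect in the rising direction, plus the rest.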

This experiment in a line: A549 cell cytotoxicity, dose response, cytotoxicity control, CellTiter-Glo luminescence, dry powder, set 4 (AID 743157). Particulars: A549 viability, CellTiter-Glo ATP luminescence, 72 h; series mostly up to 50 µM.
Consider `Cc1c(C(=O)O)sc2nc(/C=C/c3cc4ccccc4cn3)[nH]c(=O)c12`, for which the molecule was called inactive.
Same read-out and setting: the result for `Cc1c(C(=O)O)sc2nc(/C=C/c3cccc(C(N)=O)c3)[nH]c(=O)c12` reads “inactive”.
Consider `Cc1c(C(=O)O)sc2nc(/C=C/c3ccccc3)[nH]c(=O)c12`, for which the call was inactive.
On the same count and under the same terms, under `COc1cccc(/C=C/c2nc3sc(C(=O)O)c(C)c3c(=O)[nH]2)c1` stands “inactive”.
The same measure, in the same setting: the result for `Cc1c(C(=O)O)sc2nc(/C=C/c3cccc([N+](=O)[O-])c3)[nH]c(=O)c12` reads “inactive”.
The same measure, in the same setting: the result for `Cc1c(C(=O)O)sc2nc(/C=C/C=C/c3ccccc3)[nH]c(=O)c12` reads “inactive”; that for `Cc1c(C(=O)O)sc2nc(/C=C/c3cccc(OC(F)(F)F)c3)[nH]c(=O)c12`, “inactive”; that for `Cc1c(C(=O)O)sc2nc(/C=C/c3cccc(N)c3)[nH]c(=O)c12`, “inactive”.
Consider `Cc1c(C(=O)O)sc2nc(/C=C/c3ccccc3O)[nH]c(=O)c12`, for which the molecule was classed as inactive.
Still for that read-out and setting: the result for `Cc1c(C(=O)O)sc2nc(/C=C/c3ccnc4ccccc34)[nH]c(=O)c12` reads “inactive”.
`Cc1c(C(=O)O)sc2nc(/C=C/c3ccc4[nH]ccc4n3)[nH]c(=O)c12`: the activity change, negative = cytotoxicity is 6.14% [at 12 µM].
In the case of `Cc1c(C(=O)O)sc2nc(/C=C/c3cccnc3)[nH]c(=O)c12`, the outcome was inactive.
Same read-out and setting: under `Cc1c(C(=O)O)sc2nc(/C=C/c3cccc(O)c3)[nH]c(=O)c12` stands “inactive”; under `Cc1c(C(=O)O)sc2nc(/C=C/c3ccc4cc[nH]c4c3)[nH]c(=O)c12`, “inactive”; under `Cc1c(C(=O)O)sc2nc(/C=C/c3ccc4[nH]ccc4c3)[nH]c(=O)c12`, “inactive”.
Still for that read-out and setting: the result for `Cc1c(C(=O)O)sc2nc(/C=C/c3ccc(N)nc3)[nH]c(=O)c12` reads “inactive”.
